In PubChem BioAssay (NCATS) one finds Potency, outcome and activity change, negative = cytotoxic data, which are given here for 31 compounds.

Assay [1] can be described thus: qHTS of pediatric cancer cell lines to identify multiple opportunities for drug repurposing: Primary screen for Rh18 cells (AID 1347102). Further: on the % scale 0 is the no-effect control and ±100 the full control effect; nearly all actives have a fitted effect of over 65% in size. An outline of the steps:
(§1)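 Cells (500-1,000/well) rested 5 h, then received compounds for 48 h; metabolically active cells were measured by CellTiter-Glo luminescence. Final concentrations spanned up to 46 µM (MIPE, 11-point) or 0.59 nM-46 µM (NPC, 8-point) in primary screens, 11-point in follow-ups.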

The nature of assay [2]: qHTS of pediatric cancer cell lines to identify multiple opportunities for drug repurposing: Primary screen for OHS-50 cells (AID 1347103). Further: nearly all actives have a fitted effect of over 40% in size. Further: potency means the concentration at half of the fitted maximal effect.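 On activity change, negative = cytotoxic: plate controls were DMSO neutral control for no effect and bortezomib positive control for full effect.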 An outline of the steps: as §1
Assay [3] is described as follows: qHTS of pediatric cancer cell lines to identify multiple opportunities for drug repurposing: Primary screen for RD cells (AID 1347104).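 Further: plate controls were DMSO for no effect and bortezomib for full effect; nearly all actives have a fitted effect of over 55% in size.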 An outline of the steps:
(§2)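 Primary screen of approved and investigational compounds on cells in growth media at 37 degrees C, 5% CO2. MIPE set at 11-point and NPC set at 8-point dilutions; viability scored by ATP-based luminescence at 48 hours.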

Assay [4] can be described thus: qHTS of pediatric cancer cell lines to identify multiple opportunities for drug repurposing: Primary screen for control Hh wild type fibroblast cells (AID 1347106).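 Further: series mostly up to about 46 µM; on the % scale 0 is the no-effect control and ±100 the full control effect; a drop in luminescence marks cytotoxicity and a rise apparent proliferation; nearly all actives have a fitted effect of over 55% in size.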 The method, boiled down: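 Cells (500-1,000/well) in growth media were settled 5 h at 37 degrees C, then given compounds for 48 h. Viability was read as CellTiter-Glo luminescence. Primary runs used MIPE at 11 points (0.78 nM-46 µM) and NPC at 8 points (0.59 nM-46 µM); follow-ups used 11 points.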

Assay [5] in a line: qHTS of pediatric cancer cell lines to identify multiple opportunities for drug repurposing: Primary screen for Rh30 cells (AID 1347107). Further: series mostly up to about 46 µM; on the % scale 0 is the no-effect control and ±100 the full control effect; nearly all actives have a fitted effect of over 75% in size. The method, boiled down: as §1
The nature of assay [6]: qHTS of pediatric cancer cell lines to identify multiple opportunities for drug repurposing: Primary screen for Rh41 cells (AID 1347108).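 Further: series mostly up to about 46 µM; luminescence drop marks cytotoxic hits; nearly all actives have a fitted effect of over 70% in size.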 The method, boiled down:
as §2

The nature of assay [7]: qHTS of pediatric cancer cell lines to identify multiple opportunities for drug repurposing: Primary screen for MG 63 (6-TG R) cells (AID 1347105). Further: on the % scale 0 is the no-effect control and ±100 the full control effect; nearly all actives have a fitted effect of over 50% in size. An outline of the steps: as §2
Assay [8] is described as follows: qHTS of pediatric cancer cell lines to identify multiple opportunities for drug repurposing: Confirmatory screen for A673 cells (AID 1347110).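 Further: cells exposed to compound for 48 h before the viability read; nearly all actives have a fitted effect of over 65% in size.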 Further: potency means the concentration at half of the fitted maximal effect. An outline of the steps: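 Cells plated at 500-1,000/well were treated five hours later with multi-point dilutions up to 46 µM final. After two days, CellTiter-Glo was added and luminescence read.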
A short description of assay [9]: qHTS of pediatric cancer cell lines to identify multiple opportunities for drug repurposing: Confirmatory screen for SK-N-MC cells (AID 1347111).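 Further: potency means the concentration at half of the fitted maximal effect; cells exposed to compound for 48 h before the readout; nearly all actives have a fitted effect of over 70% in size.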 An outline of the steps: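 Seed 500-1,000 cells/well; rest 5 h at 37 degrees C. Pin-transfer compounds, 11-point titration. Incubate 48 h. Add CellTiter-Glo, 15 min RT, read luminescence.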
Assay [10] is described as follows: qHTS of pediatric cancer cell lines to identify multiple opportunities for drug repurposing: Confirmatory screen for NB1643 cells (AID 1347109).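 Further: plate controls were DMSO for no effect and bortezomib for full effect; nearly all actives have a fitted effect of over 45% in size.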 The method, boiled down: as §1

Results filed as inconclusive are left out. Values without a mark were called inactive. The source made the active and inactive calls. The call rests on the fitted dose curve; in most records, active means well fitted curve in the direction sought with a large enough effect; inconclusive means small, poorly fitted or top-dose-only effect, or another doubt; inactive means no such curve, though single readings can be large; an effect the other way counts as inactive or inconclusive.

`C[C@H]1O[C@H](O[C@H]2[C@H](O)[C@@H](O)[C@@H](O[C@H]3[C@H](O)[C@@H](O)[C@H](O)O[C@@H]3CO)O[C@@H]2CO)[C@H](O)[C@@H](O)[C@@H]1N[C@H]1C=C(CO)[C@@H](O)[C@H](O)[C@H]1O`: the Potency result in assay [1], in [2], in assay [3] and in [6] was “inactive” each time. Further, the outcome in assay [4] and in assay [5] was inactive.

On to `COCCOC(=O)C1=C(C)NC(C)=C(C(=O)OC/C=C/c2ccccc2)C1c1cccc([N+](=O)[O-])c1` (configuration not stated), for which the Potency entry in [1] is “inactive”. In assay [2], the Potency is 19.5 µM (active). Besides, the outcome in assay [5] was inactive.

Consider `c1ccc(CN(CC2=NCCN2)c2ccccc2)cc1`, for which the Potency result in assay [1], in [2], in assay [7] and in [6] was “inactive” throughout. Also, the compound was classed as inactive in assay [4] and in assay [5].

For `C[C@]12CC[C@@H]3c4ccc(O)cc4CC[C@H]3[C@@H]1CC[C@@H]2OC(=O)CCC1CCCC1`, the Potency entry in assay [1] and in assay [6] was “inactive” each time. In addition, the Potency in assay [2] is 27.6 µM (active). Besides, the call in assay [4] and in assay [5] was inactive.

As to `CC(=O)NC(Cc1ccccc1)C(=O)O` (configuration not stated), the Potency entry in assay [1], in assay [2], in assay [3] and in assay [6] was “inactive” in each case. The compound was called inactive in assay [4] and in assay [5].

Turning to `O=c1[nH]c(=O)c2[nH]c(=O)[nH]c2[nH]1`, the activity change, negative = cytotoxic was 4.04% [at 9.22 µM] in assay [1]; -8.33% [at 11.5 µM] in assay [2]; 1.57% [at 9.22 µM] in assay [3]; 8.6% [at 9.22 µM] in assay [4]; 2.78% [at 9.22 µM] in assay [5]; -6.34% [at 9.22 µM] in assay [6].

`Nc1ccc(S(=O)(=O)Nc2ccccc2)cc1`: the Potency entry in assay [1], in assay [2], in [3] and in assay [6] was “inactive” throughout. Further, the outcome in [4] and in assay [5] was inactive.

For `NC(=O)c1ncn([C@@H]2O[C@H](CO)[C@@H](O)[C@H]2O)c1N`, the Potency entry in [1], in assay [2], in assay [3] and in [6] was “inactive” in each case. Also, the result in [5] was inactive.

Regarding `CC(C)(C(=O)O)c1ccc(C(O)CCCN2CCC(C(O)(c3ccccc3)c3ccccc3)CC2)cc1` (configuration not stated), the Potency entry in assay [1], in assay [2], in assay [3] and in assay [6] was “inactive” each time. For the same compound, the compound was called inactive in [4] and in assay [5].

As to `NCCNCCNCCNCCN`, the activity change, negative = cytotoxic in assay [1] was -4.13% [at 9.22 µM]; in [2], -3.79% [at 11.5 µM]; in assay [3] it was -3.51% [at 9.22 µM]; in assay [5], 7.05% [at 9.22 µM]; in assay [6] it was 10.3% [at 9.22 µM].

For `CCCCC(CC)COC(=O)c1ccccc1O` (configuration not stated), the Potency entry in assay [1], in assay [2], in [3] and in [6] was “inactive” each time. For the same compound, the result in [5] was inactive.

As for `CC(COc1ccccc1)NC(C)C(O)c1ccc(O)cc1` (configuration not stated), the Potency result in assay [1], in [2], in assay [3] and in [6] was “inactive” each time. Also, the compound was classed as inactive in assay [4] and in [5].

In the case of `NC(=O)NNc1ccccc1`, the Potency entry in assay [1], in [2], in assay [3] and in assay [6] was “inactive” each time. Besides, the compound was called inactive in assay [5].

With `N[C@H](C(=O)O)c1ccc(O)cc1`, the Potency result in assay [1], in [2], in assay [3] and in assay [6] was “inactive” in each case. The compound was called inactive in [4] and in [5].

Consider `CC1(C)S[C@@H]2[C@H](NC(=O)Cc3ccccc3)C(=O)N2[C@H]1C(=O)O` (tested in a mixture with another compound), for which the Potency entry in assay [1], in assay [2], in assay [3] and in assay [6] was “inactive” in each case. Further, the call in [4] and in [5] was inactive.

Consider `Oc1cccc(O)c1`, for which the Potency entry in [1], in assay [2], in assay [3] and in assay [6] was “inactive” each time. The result in [4] and in assay [5] was inactive.

Regarding `[Cl][In]([Cl])[Cl]`, the Potency entry in assay [1], in [7] and in assay [6] was “inactive” in each case. In addition, the Potency in [2] was 25.2 µM (active). The result in [4] and in [5] was inactive.

For `CCOC(=O)[C@H](CCc1ccccc1)N[C@@H](C)C(=O)N1C(=O)N(C)C[C@H]1C(=O)O`, the Potency result in assay [1], in [2], in assay [3] and in assay [6] was “inactive” each time. Further, the call in [4] and in assay [5] was inactive.

`O=C(O)CN1C(=O)c2cccc3cccc(c23)C1=O`: the Potency result in [1], in assay [3], in assay [6] and in assay [8] was “inactive” each time. Further, the Potency is 0.001 µM (active) in assay [2] and 2.93 µM (active) in [9]. For the same compound, the result in [4] and in assay [5] was inactive.

In the case of `COc1cc(C(=O)N2CCOCC2)cc(OC)c1OC`, the Potency entry in assay [1], in assay [2], in assay [3] and in assay [6] was “inactive” throughout. Moreover, the result in assay [5] was inactive.

With `CCCn1cnc2c1c(=O)n(CCCCC(C)=O)c(=O)n2C`, the Potency result in [1], in assay [2], in [3] and in assay [6] was “inactive” throughout. Besides, the outcome in assay [4] and in [5] was inactive.

On to `Cc1cc(O)cc2c1O[C@](C)(CCC[C@H](C)CCC[C@H](C)CCCC(C)C)CC2`, for which the Potency entry in [1], in assay [2], in assay [3] and in assay [6] was “inactive” each time. Further, the compound was called inactive in [4] and in assay [5].

With `NC(CSCC(=O)O)C(=O)O` (configuration not stated), the Potency entry in [1], in assay [2], in assay [3] and in assay [6] was “inactive” throughout. Also, the outcome in assay [4] and in assay [5] was inactive.

Consider `O=C(O)CC(O)C(=O)O` (configuration not stated), for which the Potency entry in assay [1], in assay [2], in assay [3] and in [6] was “inactive” each time. For the same compound, the compound was called inactive in [4] and in [5].

As for `O=C1O[C@H](CO)[C@@H](O)[C@H](O)[C@H]1O`, the Potency entry in assay [1], in [2], in assay [3] and in assay [6] was “inactive” in each case. Moreover, the result in assay [4] and in [5] was inactive.

With `CC1=C(/C=C/C(C)=C/C=C/C(C)=C/C(=O)O)C(C)(C)CCC1`, the Potency result in [1], in assay [3] and in assay [6] was “inactive” in each case. Moreover, the Potency in [2] is 0.0309 µM (active). For the same compound, the result in [4] and in [5] was inactive.

Take `[O-][n+]1cccc(CO)c1`: the Potency result in assay [1], in [2], in assay [3] and in [6] was “inactive” throughout. Also, in [5], the compound was called inactive.

Regarding `O=c1cc[nH]c(=S)[nH]1`, the Potency entry in assay [1], in assay [2] and in assay [10] was “inactive” in each case. The outcome in assay [4] and in [5] was inactive. Also, the Potency was 9.27 µM (active) in assay [8] and 2.93 µM (active) in [9].

On to `Nc1ccc(S(=O)(=O)NC(=O)c2ccccc2)cc1`, for which the Potency result in [1], in [2], in [3] and in assay [6] was “inactive” throughout. Besides, the result in assay [4] and in assay [5] was inactive.

Regarding `CN1[C@@H]2CC(OC(=O)[C@H](CO)c3ccccc3)C[C@H]1[C@@H]1O[C@@H]12` (some centres not stated), the Potency result in [1], in assay [2] and in assay [7] was “inactive” in each case. Besides, the call in assay [4] and in assay [5] was inactive.

As to `O=C(O)c1ccccc1-c1ccc(C(F)(F)F)cc1`, the Potency entry in assay [1], in assay [2], in assay [3] and in assay [6] was “inactive” throughout. Further, the call in assay [5] was inactive.
